Test results taken from PubChem BioAssay (Tox21).
Records with an inconclusive call do not appear. Calls of active or inactive are those of the source. Unless noted, the call rests on the fitted dose curve; in most records, active means well fitted curve in the direction sought with a large enough effect in the repeat runs; inconclusive means weak or mixed curves; inactive means no such curve, though single readings can be large; an effect the other way counts as inactive or inconclusive.

Assays:
[1] = qHTS assay for small molecule agonists of the p53 signaling pathway (AID 651631; calls by dose curve; further: nearly all actives have a fitted effect of over 15% in size)
Procedure, shortened: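 p53RE-bla HCT-116 cells; compounds 16 h, 37 °C; LiveBLAzer B/G FRET substrate 2 h RT; fluorescence intensity read-out, qHTS format.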

[2] = qHTS assay for small molecules that induce genotoxicity in human embryonic kidney cells expressing luciferase-tagged ATAD5 (AID 651632); further: nearly all actives have a fitted effect of over 15% in size
Procedure, shortened: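 A rise in luciferase signal from ATAD5-tagged HEK293T cells marks genetic stress. Cells were exposed to compounds for 16 hr at 37C, 5% CO2, then luciferase was quantified after a 30 min room-temperature incubation with Amplite.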

[3] = qHTS assay for small molecule agonists of the p53 signaling pathway - cell viability (AID 651633; calls by dose curve;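 further: p53RE-bla HCT reporter cells with a stable beta-lactamase p53 reporter; series mostly up to about 83 µM; nearly all actives have a fitted effect of over 30% in size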)
Procedure, shortened: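 p53RE-bla cells, seeded at 4,000 per well and rested 5 h at 37 C/5% CO2, received compounds in DMSO for 16 h at 37 C. CellTiter-Glo was then added, and luminescence was read after 30 min at room temperature to gauge cytotoxicity.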

[4] = qHTS assay for small molecules that induce genotoxicity in human embryonic kidney cells expressing luciferase-tagged ATAD5 - cell viability (AID 651634; calls by dose curve; further: nearly all actives have a fitted effect of over 25% in size)
Procedure, shortened: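 Cytotoxicity counter-readout: after 15.5 hr compound treatment at 37C, live-cell protease activity in ATAD5-luciferase HEK293T cells measured by CellTiter-Fluor fluorescence, 30 min development at 37C.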

[5] = qHTS assay for small molecule disruptors of the mitochondrial membrane potential - cell viability (AID 720634; calls by dose curve;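 further: human HepG2 liver cancer cells; series mostly up to about 83 µM; nearly all actives have a fitted effect of over 20% in size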)
Procedure, shortened: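 Cytotoxicity was quantified from ATP content by CellTiter-Glo luminescence in the same wells as the MMP dye read-out. HepG2 (2,000 cells/well) were plated overnight and exposed to compounds for 1 hr at 37 C.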

[6] = qHTS assay for small molecule disruptors of the mitochondrial membrane potential (AID 720635)
Procedure, shortened: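 HepG2 cells (2,000/well) attached overnight at 37C, then took compound for 1 hr at 37C, 5% CO2. Mito-MPS dye was added for 30 min; fluorescence was read at 490/535 nm (monomers) and 540/590 nm (aggregates).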

[7] = qHTS assay to test for compound auto fluorescence at 590 nm (red) in HepG2 cells (AID 720674)
Procedure, shortened: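 Compound auto-fluorescence is scored relative to Rose Bengal sodium, measured at 540/590 nm in live HepG2 cultures after 1 hr compound contact (37 C, 5% CO2).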

[8] = qHTS assay to test for compound auto fluorescence at 535 nm (green) in HepG2 cells (AID 720675)
[9] = qHTS assay to test for compound auto fluorescence at 460 nm (blue) in HEK293 cells (AID 720678)
Procedure, shortened: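 Triamterene serves as the blue fluorophore standard. Compound signal at 405/460 nm is read in HEK293 wells (2,000 cells, 10% dialyzed FBS) after overnight treatment at 37C.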

[10] = qHTS assay to test for compound auto fluorescence at 590 nm (red) in HEK293 cells (AID 720679)
Procedure, shortened: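 We plated HEK293 cells in 10% dialyzed FBS medium, let them adhere for 4-5 hr, then added 23 nL compound. Overnight at 37C and 5% CO2 preceded fluorescence measurement at 540/590nm.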

[11] = qHTS assay to test for compound auto fluorescence at 535 nm (green) in HEK293 cells (AID 720680)
[12] = qHTS assay to test for compound auto fluorescence at 460 nm (blue) in HEK293 cell free culture (AID 720681)
Procedure, shortened: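 Test compounds were pinned into cell-free culture medium (DMEM with 10% FBS) and fluorescence was read directly at Ex/Em 405/460 nm. Signals were expressed as fluorescence equivalents of triamterene, with DMSO vehicle as control.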

[13] = qHTS assay to test for compound auto fluorescence at 535 nm (green) in HEK293 cell free culture (AID 720682)
Procedure, shortened: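 Cell-free medium (DMEM, 10% FBS) receives compound or DMSO by pintool. Plate read directly at Ex 485/Em 535 nm. Signal converted to fluorescein equivalency.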

[14] = qHTS assay to test for compound auto fluorescence at 590 nm (red) in HEK293 cell free culture (AID 720683)
Procedure, shortened: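 Tox21 10K library compounds were pinned into cell-free DMEM with 10% FBS and fluorescence was read at excitation 540 nm. Activity is expressed as Rose Bengal sodium equivalency.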

[15] = qHTS assay to test for compound auto fluorescence at 590 nm (red) in HepG2 cell free culture (AID 720684)
Procedure, shortened: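 Ex 540 / Em 590 nm read of compound in cell-free MEM (10% FBS). Rose Bengal sodium reference.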

[16] = qHTS assay to test for compound auto fluorescence at 460 nm (blue) in HepG2 cell free culture (AID 720685)
Procedure, shortened: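 Cell-free plates of MEM plus 10% FBS received 23 nL compound or DMSO vehicle; blue-channel (405/460 nm) intensity scored against triamterene as reference fluorophore.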

[17] = qHTS assay to test for compound auto fluorescence at 535 nm (green) in HepG2 cell free culture (AID 720686)
[18] = qHTS assay to test for compound auto fluorescence at 460 nm (blue) in HepG2 cells (AID 720687)
Procedure, shortened: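 Cells (2,000/well in MEM with 10% FBS) attached overnight at 37 C, then were exposed to compound or DMSO for 1 hr at 37 C, 5% CO2. Fluorescence read at Ex/Em 405/460 nm, expressed as triamterene-equivalent signal.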

[19] = target: Glucocorticoid receptor (Homo sapiens) (UniProt P04150); experiment: qHTS assay to identify small molecule agonists of the glucocorticoid receptor (GR) signaling pathway (AID 720691; active means well fitted activation curve with a large enough effect in the signal ratio in the repeat runs, not every such curve was filed as active; the % refers to the signal ratio; further: potency means the concentration at half of the fitted maximal effect)
Procedure, shortened: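 Agonist-mode qHTS in HeLa cells stably expressing a glucocorticoid-response-element beta-lactamase reporter. Fluorescence intensity read with FRET substrate (2 h, room temperature) after 18 h compound treatment at 37 C.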

[20] = target: Glucocorticoid receptor (Homo sapiens) (UniProt P04150); experiment: qHTS assay to identify small molecule antagonists of the glucocorticoid receptor (GR) signaling pathway (AID 720692; active means well fitted inhibition curve with a large enough effect in the signal ratio in the repeat runs, not every such curve was filed as active; the % refers to the signal ratio; further: potency means the concentration at half of the fitted maximal effect)
Procedure, shortened: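 Inhibition of dexamethasone-driven (5 nM final) beta-lactamase expression was measured in GRE-reporter HeLa cells over 18 h at 37C. Fluorescence was read after 2 h with the B/G FRET substrate at room temperature.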
On the % scale 0 is the no-effect control and ±100 the full control effect.

Glucocorticoid receptor (Homo sapiens), sequence (P04150 whole entry, looked up): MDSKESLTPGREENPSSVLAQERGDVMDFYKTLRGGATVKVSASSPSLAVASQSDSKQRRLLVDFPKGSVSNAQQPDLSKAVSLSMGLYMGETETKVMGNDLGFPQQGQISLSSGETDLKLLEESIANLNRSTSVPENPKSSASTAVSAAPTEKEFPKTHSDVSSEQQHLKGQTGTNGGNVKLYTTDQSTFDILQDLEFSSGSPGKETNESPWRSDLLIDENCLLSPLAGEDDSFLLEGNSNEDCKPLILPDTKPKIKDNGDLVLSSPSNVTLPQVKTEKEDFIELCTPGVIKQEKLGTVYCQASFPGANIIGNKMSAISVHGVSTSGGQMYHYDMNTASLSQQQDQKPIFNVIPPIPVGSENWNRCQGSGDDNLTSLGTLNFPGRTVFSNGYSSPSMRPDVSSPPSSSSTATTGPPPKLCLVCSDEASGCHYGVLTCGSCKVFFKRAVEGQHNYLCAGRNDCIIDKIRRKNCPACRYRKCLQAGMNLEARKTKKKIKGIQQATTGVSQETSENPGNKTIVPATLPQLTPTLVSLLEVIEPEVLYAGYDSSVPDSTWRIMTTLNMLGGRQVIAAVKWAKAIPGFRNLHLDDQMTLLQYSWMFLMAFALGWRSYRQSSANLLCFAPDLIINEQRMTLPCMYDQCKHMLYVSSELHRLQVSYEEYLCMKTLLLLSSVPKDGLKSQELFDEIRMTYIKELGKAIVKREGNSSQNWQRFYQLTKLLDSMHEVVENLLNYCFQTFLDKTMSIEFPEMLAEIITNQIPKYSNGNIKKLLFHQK

CCN(C=O)CC
inactive: Potency [1] | Potency [2] | Potency [3] | Potency [4] | outcome [5] | Potency [6] | outcome [7] | outcome [8] | outcome [9] | outcome [10] | outcome [11] | outcome [12] | outcome [13] | outcome [14] | outcome [15] | outcome [16] | outcome [17] | outcome [18] | Potency [19] | Potency [20]

O=Cc1cccc(Br)c1
inactive: Potency [1] | Potency [2] | Potency [3] | Potency [4] | outcome [5] | Potency [6] | outcome [7] | outcome [8] | outcome [9] | outcome [10] | outcome [11] | outcome [13] | outcome [14] | outcome [15] | outcome [16] | outcome [17] | outcome [18] | Potency [19] | Potency [20]

O=C(O)CCSCCC(=O)O
inactive: Potency [1] | Potency [2] | Potency [3] | Potency [4] | outcome [5] | Potency [6] | outcome [7] | outcome [8] | outcome [9] | outcome [10] | outcome [11] | outcome [12] | outcome [13] | outcome [14] | outcome [15] | outcome [16] | outcome [17] | outcome [18] | Potency [19] | Potency [20]

C[N+]1(C)CCCC(OC(=O)C(O)(c2ccccc2)c2ccccc2)C1 (centres undefined)
active: Potency [19] 7.23 µM
inactive: Potency [1] | Potency [2] | Potency [3] | Potency [4] | outcome [5] | Potency [6] | fluorescence, relative to Rose Bengal [7] 0.011% [at 18.6 µM] | fluorescence, % of fluorescein control [8] -0.152% [at 18.6 µM] | fluorescence, % of fluorescent control [10] 0.215% [at 18.6 µM] | fluorescence, % of fluorescein [11] -0.129% [at 18.6 µM] | fluorescence, % of fluorescent control [12] 0.158% [at 18.6 µM] | activity change [13] -0.0354% [at 18.6 µM] | fluorescence, % of fluorescent control [14] 0.023% [at 18.6 µM] | fluorescence, % of Rose Bengal [15] -0.11% [at 18.6 µM] | fluorescence, % of fluorescent control [16] -0.0313% [at 18.6 µM] | fluorescence, % of fluorescein control [17] -0.0015% [at 18.6 µM] | fluorescence, % of fluorescent control [18] -0.102% [at 18.6 µM]

CC(=O)c1cnccn1
inactive: Potency [1] | Potency [2] | Potency [3] | Potency [4] | outcome [5] | Potency [6] | outcome [7] | outcome [8] | outcome [9] | outcome [10] | outcome [11] | outcome [12] | outcome [13] | outcome [15] | outcome [16] | outcome [17] | outcome [18] | Potency [19] | Potency [20]

O=C(CO)[C@@H](O)[C@H](O)[C@H](O)CO
inactive: Potency [1] | Potency [2] | Potency [3] | Potency [4] | outcome [5] | Potency [6] | outcome [7] | outcome [8] | outcome [9] | outcome [10] | outcome [11] | outcome [12] | outcome [13] | outcome [14] | outcome [15] | outcome [16] | outcome [17] | outcome [18] | Potency [20]

CC/C=C\CCOC(C)OCC (centres undefined)
inactive: Potency [1] | Potency [2] | Potency [3] | Potency [4] | outcome [5] | Potency [6] | outcome [7] | outcome [8] | outcome [9] | outcome [10] | outcome [12] | outcome [13] | outcome [14] | outcome [15] | outcome [16] | outcome [17] | outcome [18] | Potency [20]

CCOc1ccccc1OCC
inactive: Potency [1] | Potency [2] | Potency [3] | Potency [4] | outcome [5] | Potency [6] | outcome [7] | outcome [8] | outcome [9] | outcome [10] | outcome [12] | outcome [13] | outcome [15] | outcome [16] | outcome [17] | Potency [20]

C=C(C)C(=O)OCCOCCOCCOCCOC(=O)C(=C)C
inactive: Potency [1] | Potency [2] | Potency [3] | Potency [4] | outcome [5] | outcome [7] | outcome [8] | outcome [9] | outcome [10] | outcome [11] | outcome [12] | outcome [13] | outcome [15] | outcome [16] | outcome [17] | outcome [18]

CN(C)C(=O)Oc1cccc([N+](C)(C)C)c1
inactive: Potency [1] | Potency [2] | Potency [3] | Potency [4] | outcome [5] | outcome [7] | outcome [8] | outcome [9] | outcome [10] | outcome [11] | outcome [12] | outcome [13] | outcome [14] | outcome [15] | outcome [16] | outcome [17] | outcome [18] | Potency [19] | Potency [20]

CO/N=C(\C(=O)N[C@@H]1C(=O)N2C(C(=O)O)=C(CSc3nc(=O)c(O)nn3C)CS[C@H]12)c1csc(N)n1
inactive: Potency [1] | Potency [2] | Potency [3] | Potency [4] | outcome [5] | Potency [6] | outcome [8] | outcome [9] | outcome [10] | outcome [11] | outcome [12] | outcome [13] | outcome [14] | outcome [15] | outcome [16] | outcome [17] | outcome [18] | Potency [19] | Potency [20]

C=CCOCC(O)CO (centres undefined)
inactive: Potency [1] | Potency [2] | Potency [3] | Potency [4] | outcome [5] | outcome [7] | outcome [8] | outcome [9] | outcome [10] | outcome [11] | outcome [12] | outcome [13] | outcome [14] | outcome [15] | outcome [16] | outcome [17] | outcome [18] | Potency [19] | Potency [20]

C[C@H]1C[C@H]2[C@@H]3CCC4=CC(=O)C=C[C@]4(C)[C@H]3C(=O)C[C@]2(C)[C@@]1(O)C(=O)CO
active: Potency [20] 2.13 µM
inactive: Potency [1] | Potency [2] | Potency [3] | Potency [4] | outcome [5] | Potency [6] | outcome [7] | outcome [8] | outcome [10] | outcome [12] | outcome [13] | outcome [14] | outcome [15] | outcome [16] | outcome [18] | Potency [19]
